# Data published in the OligoGym collection.
# Molecular target: PHF23
# Assay: pooled miR-30 sensor sort-seq; sequence = guide strand
# Settings: shRNA
# Note: reference of the scale not given here.
row,Sequence,sensor-assay potency score (higher = more potent)
1,TTCTCTTGGATGACTTTGCTTT,-0.308
2,TTCAGAGTCTGTATCACTGGGG,0.423
3,TACCATGATGTCCTCGTCCATG,-1.2

# Molecular target: PHF8
# Assay: as above
# Settings: shRNA
row,Sequence,sensor-assay potency score (higher = more potent)
1,TTGCTTTCTGGAAAGAGCCTGT,-0.163
2,TTGCTATCTTGGTTCGCCGAGA,-0.723
3,TTCAACACCAACACAACTGCCA,0.225
4,TTTCACAAAATCACCAAGCTTC,0.0269
5,TCACACTCGATCATGAAGCGGG,0.234
6,AACACTTGTAGCACTTGTCCAC,-0.0267
7,TTTGTCAGAACCAACATAGTGT,0.088
8,TTCCAAACTAATGACATTGAGG,-0.716
9,TTCTGCTTGAACGATGACCTGT,0.147
10,TTGGATAAACTCTTCACCCTTT,0.593
11,TTGAGCTGCATCTCGATGTTAA,-0.768
12,TTTGCTATCTTGGTTCGCCGAG,-0.492

# Molecular target: PIK3AP1
# Assay: as above
# Settings: shRNA
row,Sequence,sensor-assay potency score (higher = more potent)
1,AAGTCTAGGAACTCCTCGCTGT,0.0251
2,TTGCCTTCTAAAAACTTGCGGA,-0.361
3,TTTAATGTGACTCTTGAGCATG,-0.893
4,TTCCTCTTTAATGTGACTCTTG,-0.151
5,TTCGATTAAGTCTTCATCCTTT,0.829
6,TTCTTCAGTCCATACTTCGCAG,-0.885
7,TTACTTGTGCTACTTGCTGTGC,-0.439
8,TTGTCATCATATCTTCTTCTTC,-0.605
9,TAGCCGTTTAAGATTTTCCTGC,-0.144
10,TTAAGGTCAACAGTCATGCTAT,-0.337
11,TAGACGATGAGGATGTCGCATC,-0.908
12,TACTCGTCGATGAACTGCCGCA,-0.193

# Molecular target: PIK3R4
# Assay: as above
# Settings: shRNA
row,Sequence,sensor-assay potency score (higher = more potent)
1,TTCCTTTAAAACACTGAGCAGA,-0.752
2,TAGCAAAGTAACAACTTTCTGC,0.5
3,TTGTCTCGCACATACTGCCTAA,-0.86
4,TATCTGAAAAATAACTCTCTAC,-0.529
5,TTTTATTTAGCACTTGTTCAGG,-0.266
6,TTATTTTCATATCTGAGCCAGC,-0.787
7,TAAACTAGTCAAGTACATCTTA,0.418
8,TTCAATTTTATTTAGCACTTGT,0.585
9,TTACAGTAGACATCAGCTGTAC,0.0221
10,TTTTGTAGCAGTCCTAACTGGC,-0.0245
11,TAATAGCTTACAACCATCTTTT,-0.784
